Potency and affinity values are given separately. Active and inactive are the calls of the source. Entries that show only a call come without a potency. No rule for the calls is given here.
assay: HepG2 cell cytotoxicity, dose response, cytotoxicity control, set 3 (AID 504853); conditions: series mostly up to 50 µM

SMILES	outcome
Cc1nc(SCC(N)=O)[nH]c(=O)c1C	inactive
CC1CCN(C(=O)C2CCN(c3nnc(-n4cccc4)s3)CC2)CC1	inactive
O=C(CSc1nc2c(c(=O)[nH]1)CCCC2)NC1CCCCC1	inactive
NC(=O)CSc1nc2ccccc2c(=O)[nH]1	inactive
O=C(CSc1nc2ccccc2c(=O)[nH]1)NCc1ccc(Cl)cc1	inactive
